# PubChem BioAssay AID463173 (ICCB-Longwood Screening Facility, Harvard Medical School, 2010)
# Hit rate of the full screen: of about 52,000 compounds, about 4,300 (8.3%) were called active. Shown is part of a subset that was picked to be rich in actives. Values without a mark were called inactive. Rule as the data show it: active = survival mostly below about 52% (no sharp cut-off); inactive = mostly above about 56%.
# System: DeltatarO mutant
# Assay: S. aureus survival, RN4220 and DeltatarO strains – OD600, teichoic acid synthesis inhibitors, primary screen (AID 463173)
# Conditions: S. aureus RN4220 wild type/DeltatarO growth, OD600, 18 h, hits give low values, screened at 18.75 µg/mL (by protocol)
row,Compound,survival
1,COC(=O)c1c(NC(=O)c2nc(SCc3ccc(C)cc3)ncc2Cl)sc2c1CCCC2,46% (active)
2,CC(C)c1ccc(CN(C(=O)c2cc3ccccc3oc2=O)C2CCS(=O)(=O)C2)cc1 (stereo not drawn),51%
3,Cc1ccc(C(=O)CSc2nnnn2C2CCCC2)cc1C,67%
4,COc1ccccc1CNC(=O)CCC1N=C2c3ccccc3N=C(SCC(=O)Nc3ccc(F)cc3)N2C1=O (stereo not drawn),84%
5,Cc1cc2ncn(CCC(=O)Nc3ccccc3F)c2cc1C,103%
6,CC1=C(C(=O)NCc2cccc(Br)c2)C2(CCCCC2)OC1=O,83%
7,Cc1c(CCNC(=O)c2ccc(C(C)(C)C)cc2)sc2nc(-c3ccc(F)cc3)nn12,82%
8,COc1ccc2cc(C(=O)NCc3ccc4c(c3)CCN4C(=O)c3ccc(F)cc3)[nH]c2c1,86%
9,CSc1ccc(CCNC(=O)c2ccc3c(c2)nc2n3CCCCC2)cc1,82%
10,Cc1nc(-c2cccnc2)sc1CCNS(=O)(=O)c1ccc(F)cc1,75%
11,Cc1ccccc1OCC(=O)Nc1ccc(-c2nc3ncccc3o2)cc1,60%
12,CC1=C(C(=O)Nc2cccc(F)c2)C2(CCCCCC2)OC1=O,70%
13,COc1cc2ccccc2cc1C(=O)Nc1ccc2oc(-c3cccc(C)c3)nc2c1,25% (active)
14,COc1ccc(Oc2ncnc3c2oc2ccccc23)cc1,55%
15,CN(C)c1ccc(CNC(=O)c2cc3cc(S(=O)(=O)N4CCCCC4)ccc3n2C)cc1,8% (active)
16,COc1cc(CNC(=O)c2ccc3nc(CCc4ccccc4)oc3c2)cc(OC)c1OC,80%
17,COc1ccc(-c2cc(-c3ccc(C)cc3)nc3c2COc2ccccc2-3)cc1,72%
18,CN(C)S(=O)(=O)c1ccc2c(c1)N(CC(=O)NCc1ccccc1)C(=O)C1CCCCN21 (stereo not drawn),67%
19,Cc1ccc(NC(=O)CSc2nnc(C)c(=O)[nH]2)cc1,70%
20,Cc1ccc(-c2nc3cc(Cl)ccc3o2)cc1NC(=O)c1cc2ccccc2o1,43% (active)

row,Compound,survival
1,CCOC(=O)Cn1c(=O)oc2cc(S(=O)(=O)N3CCN(c4cccc(Cl)c4)CC3)ccc21,65%
2,Cc1ccc2nc(-c3ccncc3)c(Nc3ccccc3C)n2c1,103%
3,CCOc1ccc(-c2cccc(NS(=O)(=O)c3ccccc3C(F)(F)F)c2)nn1,91%
4,Cc1cccc(C)c1NC(=O)Cn1nnc(S(=O)(=O)c2ccccc2)c1N,91%
5,COc1cccc(CNC(=O)CSc2ccc(-c3sc(-c4ccccc4)nc3C)nn2)c1,26%
6,CCOC(=O)c1c(S(=O)(=O)N2CCCC(C(=O)N(C)Cc3ccccc3)C2)c(C)n(C)c1C (stereo not drawn),92%
7,Cc1ccc(CCNC(=O)C2CC(=O)N(CCc3ccc(C)cc3)C2)cc1 (stereo not drawn),101%
8,O=C(CC1C(=O)N(c2ccc(F)cc2)C(=O)N1Cc1ccc2c(c1)OCO2)Nc1ccc(F)cc1 (stereo not drawn),72%
9,O=C(CSc1nnc(-c2ccc(Cl)cc2)o1)N1CCc2ccccc21,96%
10,CCCn1c(NCc2ccccc2F)nc2ccccc21,90%
11,Clc1ccccc1Cn1c(-c2cccs2)nc2ccccc21,11% (active)
12,CCOc1ccccc1NC(=O)c1sc2nc3c(cc2c1N)CN(Cc1ccccc1)CC3,63%
13,CCOC(=O)c1ccc(NC(=O)c2csc3c2CCCCC3)cc1,39% (active)
14,COc1cc(NS(=O)(=O)c2ccc3[nH]c4c(c3c2)CCCCCC4)cc(OC)c1,64%
15,Cc1cc(-n2c(C)nc3ccccc3c2=O)ccc1NC(=O)c1ccc([N+](=O)[O-])cc1,83%
16,COc1ccc(-c2cn3nc(N4CCC(C(=O)NCc5ccc(F)cc5)CC4)sc3n2)cc1,88%
17,COc1ccc(-c2cn3c(n2)sc2cc(C(=O)NCCc4ccccc4)ccc23)cc1,86%
18,O=C(NC1CCCCC1)c1ccc2c(c1)N(Cc1cccc(F)c1)C(=O)c1ccccc1S2,88%
19,CC(C)(C)C(=O)OCc1cc(=O)n2nc(C3CC3)sc2n1,80%
20,Cc1ccc(N2C(=O)CSC23C(=O)N(CC(=O)NC2CCCCC2)c2ccccc23)cc1 (stereo not drawn),79%

row,Compound,survival
1,CCOc1ccccc1NC(=O)c1ccc2c(Cl)c3c(nc2c1)CCC3,82%
2,O=C(O)COc1ccccc1C1Nc2ccccc2-c2nnc(SCc3ccc(Cl)cc3)nc2O1 (stereo not drawn),66%
3,COc1ccc(C(=O)NCCc2sc(-c3ccc(Cl)cc3)nc2C)c(OC)c1,123%
4,CCC(Sc1nncn2c1cc1oc(C)cc12)C(=O)Nc1ccc(F)cc1 (stereo not drawn),54%
5,COC(=O)CSc1nc2ccccc2s1,94%
6,Cc1cc(C)c2oc(C(=O)Nc3ccc(S(=O)(=O)N4CCC(C)CC4)cc3)cc(=O)c2c1,48%
7,COc1ccc2c(Sc3ccc(Cl)cc3)c(C(=O)NCCCN3CCCCC3)[nH]c2c1,-1% (active)
8,Cc1ccccc1Nc1c(-c2cccs2)nc2cccc(C)n12,63%
9,Cc1cc(C)c2nc(N(Cc3cccnc3)C(=O)CCS(=O)(=O)c3ccccc3)sc2c1,83%
10,CC1=C(c2ccc(C)cc2)S(=O)(=O)N(Cc2ccc(C(=O)NCc3ccccc3)cc2)C1=O,81%
11,Cc1ccc(-c2cn3c(n2)sc2cc(C(=O)NCCCN4CCCCCC4)ccc23)cc1,-4% (active)
12,O=C(Cn1c(=O)n2nc(-c3cccc(F)c3)nc2c2ccccc21)N1CCN(c2ccccc2F)CC1,116%
13,Cc1ccc(-c2nc3cccnc3s2)cc1NC(=O)C(C)C,112%
14,Cc1ccc(C(=O)NCC(c2ccco2)S(=O)(=O)c2ccc(Cl)cc2)cc1C (stereo not drawn),55%
15,COC(=O)c1ccc(Cn2nnc3c(=O)[nH]c(C4CCCN(S(=O)(=O)c5ccccc5)C4)nc32)cc1 (stereo not drawn),99%
16,Cc1cc(=O)n2c(C(=O)Nc3ccc(C)c(C)c3)c(C(=O)Nc3ccccc3)sc2n1,52%
17,Cc1ccc2onc(CC(=O)Nc3cccc(C(F)(F)F)c3)c2c1,54%
18,Cc1cccc(C(=O)Nc2ccc(S(=O)(=O)N3CCC(c4nc5ccccc5s4)CC3)cc2)c1,40% (active)
